# Screening results: PubChem, National Center for Advancing Translational Sciences (NCATS)
# Luc counter – counter-screen: inhibitors of Kinase-Glo firefly luciferase; actives 0.28% (n = 200,000); Q27757; Potency, µM (titrated, usually from 38.3 µM), for inactives: at the highest dose activity change, negative = inhibition, hits mostly inhibitors; Kinase-Glo luciferase, ATP luminescence, 8 min; AID 1379; note: % is set by controls: 0 for no effect and ±100 for the full control effect; nearly all actives have a fitted effect of over 60% in size
#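 Compounds were added to a substrate mix at pH 7.2 (50 mM imidazole, 10 uM ATP, within the enzyme's linear range), followed by Kinase-Glo detection reagent; luminescence was measured after 8 minutes at ambient temperature.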
# ELG1 genotoxic – genotoxicity induction in ELG1-luciferase HEK293T cells; Potency, µM (top dose mostly 46 µM), inactives show at the highest dose activity change, positive = activation, hits mostly activators; HEK293T ELG1-luciferase reporter, luminescence, 16 h; actives 1.3% (n = 330,000); note: % of control where 0% means no effect; nearly all actives have a fitted effect of over 60% in size
#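 Genotoxicity was scored as increased ELG1-luciferase reporter signal, measured by ONE-Glo luminescence (30 min, room temperature). Compound or vehicle exposure of the HEK293T reporter cells lasted 16 hr at 37°C.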
# FLuc counter – inhibits or activates purified firefly luciferase, miR-21 counter-screen; actives 6.9% (n = 360,000); purified FLuc, Km substrates, luminescence inhibition; P08659; Potency, µM (doses to about 57.5 µM), for inactives: top-dose activity change, negative = inhibition, most hits filed as inhibitors;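 note: plate controls were vehicle for no effect and reference inhibitor for full effect; nearly all actives have a fitted effect of over 55% in size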
# Target sequence (P08659 whole entry, looked up): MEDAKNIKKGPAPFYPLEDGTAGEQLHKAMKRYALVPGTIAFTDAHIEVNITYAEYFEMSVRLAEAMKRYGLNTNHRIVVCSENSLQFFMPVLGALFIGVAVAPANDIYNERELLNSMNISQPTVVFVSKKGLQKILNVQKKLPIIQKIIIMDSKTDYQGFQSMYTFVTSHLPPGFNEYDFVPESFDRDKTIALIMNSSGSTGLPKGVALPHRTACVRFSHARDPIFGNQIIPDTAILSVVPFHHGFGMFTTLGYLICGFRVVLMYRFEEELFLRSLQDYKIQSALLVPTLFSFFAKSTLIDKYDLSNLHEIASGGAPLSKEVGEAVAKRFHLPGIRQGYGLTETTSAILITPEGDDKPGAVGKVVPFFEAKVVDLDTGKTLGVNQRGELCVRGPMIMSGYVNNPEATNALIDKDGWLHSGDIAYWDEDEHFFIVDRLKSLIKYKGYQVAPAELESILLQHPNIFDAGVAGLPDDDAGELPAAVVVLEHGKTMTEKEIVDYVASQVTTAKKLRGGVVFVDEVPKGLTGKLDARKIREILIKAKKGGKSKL
#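 Purified P. pyralis luciferase, 10 nM final, with Km-level 10 uM D-luciferin and 10 uM ATP in 50 mM Tris acetate pH 7.5, 10 mM Mg acetate, 0.01% Tween-20, 0.05% BSA; 6-point qHTS titration about 60 µM downward; luminescence read.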
# NPC1 prom act – activates the NPC1 promoter; Huh7 NPC1 promoter luciferase reporter, 24 h; actives 2.4% (n = 320,000); AID 485313; Potency, µM (doses to about 9.22 µM), for inactives: at the highest dose activation, hits mostly activators; note: % of control where 0% means no effect; nearly all actives have a fitted effect of over 60% in size
#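 Luminescence read-out of NPC1 promoter-driven luciferase in stably transfected Huh7 cells; compounds delivered in DMSO and left 24 h at 37C, 5% CO2, qHTS titration format.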
# Rab9 promoter act – activators of Rab9 promoter | actives 2.8% (n = 320,000) | Potency, µM (series often up to 9.22 µM), without a hit: top-dose activation, negative = inhibition, usual class: activators | Huh7 Rab9 promoter-luciferase reporter, luminescence, 24 h; note: % of control where 0% means no effect; nearly all actives have a fitted effect of over 60% in size
#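 Huh7 cells stably carrying Rab9 promoter–luciferase reporter, plated 1500 cells/well, compound added after 2 h and incubated 24 h at 37 °C; luciferase luminescence then read after 10 min with detection reagent.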
# SMN2 splice enh – enhancers of SMN2 splice variant expression. HEK293 SMN2-luciferase splicing reporter, luminescence, 30-36 h. Potency, µM (series often up to 46.1 µM), inactives show at the highest dose activity change, positive = activation, most hits filed as activators. actives 2.8% (n = 210,000); note: % of control where 0% means no effect; nearly all actives have a fitted effect of over 55% in size
#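 qHTS luciferase splicing reporter: luminescence rises when SMN2 exon 7 is included in transfected HEK293 cells. Compound exposure lasted 30-36 h at 37C, with 4.5 mM final sodium butyrate as control, followed by a ONE-Glo read.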
# The depositor's hits bear a star; u = inconclusive; x = no result given. Only some compounds are listed: those with a hit (about 7.5% of all), similar ones and a draw of the others. Calls come from the whole dose curve; as a rule, active = well fitted curve in the direction sought with a large enough effect; inconclusive = small, poorly fitted or top-dose-only effect, or another doubt; inactive = no such curve, though single readings can be large; an effect the other way counts as inactive or inconclusive. Potency is the fitted concentration of half-maximal effect.
SMILES,Luc counter,ELG1 genotoxic,FLuc counter,NPC1 prom act,Rab9 promoter act,SMN2 splice enh
Cc1nn(Cc2ccccc2Cl)c(Cl)c1C(=O)NCCc1ccccc1,1%,u,3.8µM*,4µM*,1.6µM*,11µM*
Cc1ccc2ncc(C(=O)NC(C)c3ccccc3)c(=O)n2c1 (stereo unspecified),x,x,4%,x,x,3%
COc1ccccc1-n1cnnc1SCc1csc(-c2ccccc2)n1,-2%,-10%,-6%,0%,-3%,-8%
Oc1cc(Br)ccc1C=Nc1ccc(N2CCCCC2)cc1,x,-6%,1.2µM*,1%,26%,x
O=C(CSc1nnc(-c2ccc(O)cc2)o1)Nc1ccc2c(c1)OCCO2,-1%,15%,u,3.2µM*,4µM*,16µM*
N#CC1=C(S)N(c2ccccc2)C(c2cccs2)NC1=O (stereo unspecified),6%,-3%,6%,6%,2%,24%
O=C1c2ccccc2-c2ccc(C(=O)N3CCCCC3)cc21,0%,u,27µM*,u,u,12%
CCOc1ccccc1NC(=O)CN1C(=O)CC(c2ccco2)Sc2ccccc21 (stereo unspecified),x,x,u,x,x,-33%
O=C(CC1N=C2c3ccccc3N=C(SCc3cccc(Cl)c3)N2C1=O)NC1CCCCC1 (stereo unspecified),x,x,0%,x,x,x
O=C(Nc1nccs1)c1cncc(Br)c1,-4%,7%,u,u,4µM*,11µM*
COc1cccc(CNC(=O)CCc2c(C)nn(-c3ccc(N4CCOCC4)nn3)c2C)c1,x,x,4%,x,x,x
COc1cc2[nH]c(=O)n3nc(-c4ccccc4)nc3c2cc1OC,-1%,-5%,-13%,-8%,-2%,-1%
O=C1C(C2=C(O)c3ccccc3C2=O)=Nc2ccccc21,11µM*,-3%,1.9µM*,-19%,-28%,-11%
Cc1ccc(C(=O)/C=C/C(=O)c2ccc(C)cc2)cc1,-1%,-11%,u,-4%,1%,-105%
CC1=C(c2ccc(C)cc2)S(=O)(=O)N(Cc2ccc(C(=O)Nc3ccc(F)cc3C)cc2)C1=O,x,x,-5%,x,x,x
CCCCC(=O)OCC(=O)c1[nH]c(C)c(C(=O)OCC)c1C,-5%,12%,1.9µM*,0%,-1%,27%
COc1ccc(C2C3=C(N=C4SCC(=O)N42)c2ccccc2CC3)cc1 (stereo unspecified),-13%,u,11µM*,29%,23%,-5%
CCCCN(C(=O)c1ccccc1OCc1ccc(F)cc1)c1c(N)n(CC(C)C)c(=O)[nH]c1=O,x,0%,1%,-2%,6%,x
CCCCN=C1CC(C)(C)CC(=O)/C1=C(/O)CCC,x,-4%,3%,4%,-2%,x
Cc1ccc2c(Sc3ccc(Cl)cc3)c(C(=O)N3CCC(C)CC3)[nH]c2c1,x,x,-1%,x,x,x
O=C(CSc1nnc(CNC(=O)c2ccccc2)o1)Nc1ccc2c(c1)OCCO2,x,4%,u,6%,6%,x
CCOc1ccc(C(=O)Nc2cc(C)on2)cc1,-23%,u,3.4µM*,1.1µM*,1.4µM*,8.9µM*
O=C(c1ccc2c(c1)N(Cc1cccc(Cl)c1)C(=O)c1ccccc1S2(=O)=O)N1CCC(Cc2ccccc2)CC1,x,x,3%,x,x,x
Cc1ccc(CSCC(=O)Nc2ccccc2C(=O)O)cc1,x,8%,12µM*,3.5µM*,2.8µM*,x
Cc1c(C(=O)Nc2cc(F)ccc2F)sc2nc3n(c(=O)c12)CCCCC3,x,16µM*,-7%,2.8µM*,1.6µM*,x
SMILES,Luc counter,ELG1 genotoxic,FLuc counter,NPC1 prom act,Rab9 promoter act,SMN2 splice enh
CCOC(=O)N/N=C/c1c(C)nn(-c2cccc(C(F)(F)F)c2)c1Cl,4%,0%,-4%,-24%,-25%,-66%
O=C(O)c1cccc(NC(=S)NC(=O)c2ccc(-c3ccccc3)cc2)c1,1%,u,1.1µM*,0.35µM*,u,3.2µM*
CCOc1ccc(Nc2nc(Cc3nnc(SCC(=O)O)o3)cs2)cc1,-3%,-4%,8.5µM*,13%,4%,4%
Cc1ccc2nc(SC(C)C(=O)N3CCOCC3)[nH]c2c1 (stereo unspecified),-2%,u,24µM*,2.5µM*,3.2µM*,20µM*
COc1ccc(NC(=O)CN(C)C(=O)c2c(-c3c(F)cccc3Cl)noc2C)cc1,x,-1%,-2%,1%,3%,x
COc1ccc(-c2noc(-c3ccc(N4CCN(c5ccccc5OC)CC4)c([N+](=O)[O-])c3)n2)cc1,x,x,-15%,x,x,x
CCC(=O)Nc1cccc(C(=O)/C=C/c2ccccc2)c1,-14%,u,11µM*,-2%,6%,-88%
Cc1noc(C)c1C(=O)OCC(=O)c1ccc[nH]1,-5%,-5%,2%,1%,-11%,-8%
O=C(COc1ccccc1)OCC(=O)c1ccc(O)cc1O,x,0%,u,-9%,3%,x
CN(C)S(=O)(=O)c1cccc(C(=O)Nc2ccc(Cl)cn2)c1,-3%,u,13µM*,u,u,6%
CC(=C/c1ccccc1)/C=N/NC(=O)c1cnccn1,-23%,8.9µM*,4.8µM*,4µM*,u,u
COc1ccc(CCNC(=O)C2CC(c3ccc([N+](=O)[O-])cc3)=NO2)cc1 (stereo unspecified),-1%,8%,u,25%,22%,-13%
CC(=O)Nc1cccc(-c2csc(Nc3ccccn3)n2)c1,-4%,u,1.5µM*,1.3µM*,1.1µM*,11µM*
CCNC(=S)NNC(=O)c1csc2c1CCC(C)C2 (stereo unspecified),-2%,-1%,-3%,11%,9%,-14%
CCCCNC(=O)c1ccccc1NC(=O)c1ccc2c(c1)OCO2,-2%,-3%,19µM*,0%,0%,11%
O=C(Nc1cccc(C(=O)N2CCN(c3cccc(Cl)c3)CC2)c1)c1ccccc1,-1%,-19%,-5%,0%,1%,-23%
OC1(c2cccc(C(F)(F)F)c2)CCN(c2ccc(-c3ccccc3)nn2)CC1,-2%,14%,-19%,3.2µM*,1.4µM*,u
O=C(COC(=O)CNS(=O)(=O)c1ccc(F)c(F)c1F)NCCc1ccccc1,x,u,5.4µM*,u,u,x
Cc1cc(C)n(-c2ccc(C(=O)Nc3ccc(N4CCOCC4)cc3)cc2)n1,-4%,-18%,-13%,18%,9%,-64%
COC(=O)c1cccc(NC(=O)c2cccc(OC)c2)c1,u,x,12µM*,x,x,u
Cc1ccc(-c2noc(C3CCCCC3)n2)cc1,1%,u,u,4µM*,u,22%
N/C(Cn1cncn1)=N\OC(=O)c1ccc(Cl)cc1,-1%,4%,4%,-3%,2%,-2%
Cc1cc(C)cc(NC(=O)NC(C)C2CCCO2)c1 (stereo unspecified),2%,0%,u,-1%,-1%,x
Nc1ccccc1C(=O)C[C@H](N)C(=O)O,x,x,x,x,x,-11%
CCN(CC)c1ccc(NC(=O)c2ccc3c(c2)c(C)c(C)n3C)cc1,-4%,1%,9.5µM*,-4%,1%,-28%
